# PubChem BioAssay AID1956 (SRMLSC, 2009)
# The whole screen tested about 220,000 compounds, of which about 10 (0.005%) were called active. No stated cut-off is given here; in the data, active means maximum fold increase above about 1.5; inconclusive means no clear call, values can overlap the other calls; inactive means below that; tested in PC3 cells. Not all results are given here.
# Assay: enhancers of HSV replication in host cells, fold increase, host cell viability (AID 1956)
# Conditions: HSV replication augmentation in cells; fold increase: measured here: primary screen fold increase 10 uM, at 10 µM, stronger effect = higher value; maximum fold increase: at 0.098 µM, stronger effect = higher value; viability: measured here: host cell viability series, at 25 µM, stronger effect = lower value
SMILES,fold increase,outcome
CC1(C)CC(N2CCN(C(c3ccccc3)c3ccccc3)CC2)=CC(=[N+]2CCCCC2)C1,0.65,inactive
C#CCOCCOCCOCCNc1nc(N2CCN(C(=O)C([C@@H](C)CC)n3cc(C(N)COC(=O)C(F)(F)F)nn3)CC2)nc(N2CCN(C(=O)[C@H](Cc3ccc(O)cc3)n3cc(C(N)[C@H](C)CC)nn3)CC2)n1 (some centres not stated),0.87,inactive
C#CCNC(=O)[C@H](Cc1ccc(C(=O)c2ccccc2)cc1)NC(=O)OC(C)(C)C,0.7,inactive
COc1ccccc1-n1cn[nH]c1=S,0.88,inactive
O=C(O)CCn1c(O)c(C=C2N=c3ccccc3=N2)sc1=S,1.18,inactive
Cc1nc(Cl)c(C#N)c2c1CCCC2,0.96,inactive
O=c1[nH]snc1-c1c(Cl)cccc1Cl,0.9,inactive
C[C@@H](NC(=O)OC(C)(C)C)c1nnc(S(=O)(=O)Cc2ccccc2)o1,0.98,inactive
OCC[C@H]1C[C@H](O)[C@@H](O)[C@]2(CCCCO2)O1,0.79,inactive
CCCCCCCCCCCCN1[C@@H](CC(C)=O)c2cc(F)cc(F)c2S1(=O)=O,0.93,inactive
COc1ccc(CN2[C@@H](CC(=O)O)c3cc(F)ccc3S2(=O)=O)cc1,0.82,inactive
C=CCC(Nc1ccccc1)c1cccc(OC)c1OC (configuration not stated),0.99,inactive
COc1ccc(CNC(=O)C2(CC3CC(c4ccccc4)=NO3)CCN(C(=O)c3cccc(O)c3)CC2)cc1 (configuration not stated),0.88,inactive
CC1CCN(Cc2nc(-c3ccc(Cl)cc3)no2)CC1,0.99,inactive
NC(=O)NC(=O)CSc1nc2cc([N+](=O)[O-])ccc2n1-c1cccc(C(F)(F)F)c1,0.9,inactive
COc1ccc(N2C(=O)C3C(C2=O)C(C(=O)c2ccccc2)N2CCCC32)cc1 (configuration not stated),1.02,inactive
Cc1ccccc1NC(=O)Nc1ccccc1N1CCCCC1,0.85,inactive
CCCC[C@@H]1CN=C(N)N1CCc1cccc(F)c1,0.84,inactive
C/C=C(/C)C(=O)O[C@@H]1c2cc3c(c4c2[C@@]2(CO4)C(=O)C(OC)=C(OC)C=C2C[C@@H](C)[C@H]1C)OCO3,0.75,inactive
CC1Cc2ccccc2N1CC(=O)Nc1ccc(S(N)(=O)=O)cc1 (configuration not stated),1.03,inactive
O=C(Nc1nnc(COc2ccccc2)s1)Nc1ccccc1F,0.9,inactive
COc1ccc(COCCN2CCN(S(=O)(=O)c3ccccc3)CCC2=O)cc1,0.895,inactive
N/C(=N\OC(=O)CCn1cccc(C(F)(F)F)c1=O)c1ccc(OC(F)(F)F)cc1,0.99,inactive

SMILES,fold increase,outcome
C=CC(COCc1ccccc1)N(Cc1ccccc1)S(=O)(=O)c1ccccc1Br (configuration not stated),1.29,inactive
Cc1cc(C(=O)NNS(=O)(=O)c2ccccc2C(F)(F)F)nn1C(C)(C)C,1,inactive
CC1(C)S[C@@H]2[C@H](N=CN3CCCCCC3)C(=O)N2[C@H]1C(=O)O,0.85,inactive
CN(C)N=Nc1ccc2nc[nH]c2c1,1.29,inactive
O=C(O)C1CCN(c2ccc([N+](=O)[O-])cc2[N+](=O)[O-])CC1,0.9,inactive
CCOC(=O)c1ccc(NC(=O)c2nc[nH]c2C(=O)NCc2ccccc2)cc1,0.92,inactive
CC(C)(C)Oc1ccccc1Nc1nc(NCCO)nc(N2CCCC2)n1,0.69,inactive
CCOC(=O)C1Nc2ccc(C(F)(F)F)cc2C2C=CCC12 (configuration not stated),0.82,inactive
O=[N+]([O-])c1ccc(N/N=C/c2ccccc2)cc1,1.08,inactive
O=c1c2c3c(sc2n(CCN2CCCC2)c(=O)n1Cc1ccccc1)CCCCC3,0.84,inactive
Cc1ccc(NC(=O)/C(=C/c2ccc([N+](=O)[O-])cc2)NC(=O)c2ccccc2)cc1,0.83,inactive
COc1ccc2[nH]c(=S)cc(C)c2c1,1.08,inactive
CCOC(=O)C1CCN(c2c(Nc3cc(C)cc(C)c3)c(=O)c2=O)CC1,0.95,inactive
CC(NC(=S)Nc1ccccc1)C(c1cccs1)N1CCOCC1 (configuration not stated),1,inactive
Cc1nc(-c2ccc(Cl)cc2)sc1C1(C)CC(c2ccc(Br)cc2)=NO1 (configuration not stated),0.87,inactive
CCOC(=O)/C=C/c1ccc(C(F)(F)F)cc1S(=O)(=O)NC(C)(C)C,0.67,inactive
CC(C)n1c(=S)[nH]c2cc(C(F)(F)F)ccc21,1.02,inactive
COc1cccc(Nc2nnc(SCC(=O)N3CC(=O)Nc4ccccc43)s2)c1,1,inactive
CCc1nnc(SCc2cccc(F)c2)nc1CC,1.19,inactive
CC1(C)CC[C@]2(C(=O)O)CC[C@]3(C)C(=CCC4[C@@]5(C)CC[C@H](O)C(C)(C)C5[C@H](O)C[C@]43C)[C@@H]2C1 (some centres not stated),0.82,inactive
COC(C[C@@H](O)C[C@@H](O)[C@H](C)OCc1ccccc1)OC,1.01,inactive
COC(=O)c1cc(=O)n(-c2c(Cl)cc(C(F)(F)F)cc2Cl)[nH]1,0.98,inactive
S=c1[nH]nc(-c2cc(-c3ccccc3)n[nH]2)n1/N=C/c1c2ccccc2cc2ccccc12,0.83,inactive
